NS1 inh = influenza NS1 inhibition. Potency, µM (highest dose often 46.1 µM), for the others: at the top dose activity, positive = more growth. 270,000 compounds, 0.4% hits; calls by dose curve; also: actives are rising curves; nearly all actives have a fitted effect of over 50% in size
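A cell-based growth assay was used: compounds that relieve NS1-induced slow growth of budding yeast raise OD600. Assay medium was yeast nitrogen base with ammonium sulphate and -URA supplement, pH 6.0, with 2% galactose.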
TbPYK inhibitor = inhibitors of Trypanosoma brucei pyruvate kinase; TbPYK enzyme, Kinase-Glo Plus ATP luminescence, 45 min; Potency, µM (doses to about 76.8 µM), for inactives: at the highest dose activity, negative = inhibition, usual class: inhibitors; 410,000 compounds, 0.12% hits; also: % is scaled to controls: 0 for no effect and ±100 for the full control effect; nearly all actives have a fitted effect of over 50% in size
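Glycolytic pyruvate kinase of T. brucei was incubated with substrate, test compound and 130 uM ADP for 45 minutes at room temperature. Luminescent Kinase-Glo Plus signal was measured after 10 minutes.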
RE007 growth inh = less growth of the S. pombe RE007 Vpr strain | AID 651644 | 360,000 compounds, 0.21% hits | S. pombe RE007 Vpr strain, BacTiter-Glo ATP luminescence, 24 h | Potency, µM (series often up to 92.2 µM), for the others: at the top dose activity change, negative = less growth, actives largely listed as inhibitors; active = well fitted falling curve with a large enough effect; inconclusive = small, poorly fitted or top-dose-only effect; inactive = no such curve, though single readings can be large or run the other way; also: % is scaled to controls: 0 for no effect and ±100 for the full control effect; nearly all actives have a fitted effect of over 50% in size
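Fission yeast RE007 carrying one integrated HIV-1 vpr copy, seeded at OD 0.01 in PMG+AL medium with 23 nL pinned compound. Grown 24 h at 30 degrees; viability read by BacTiter-Glo luminescence after 5 min.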
LmPK inhibitor = inhibitors of Leishmania mexicana pyruvate kinase | purified LmPK, Kinase-Glo ATP luminescence, 1 h | Potency, µM (titrated, usually from 57.5 µM), inactives show at the highest dose activity change, negative = inhibition, hits mostly inhibitors | 290,000 compounds, 0.37% hits | AID 1721; also: % is scaled to controls: 0 for no effect and ±100 for the full control effect
Target sequence (Q27686 whole entry, looked up): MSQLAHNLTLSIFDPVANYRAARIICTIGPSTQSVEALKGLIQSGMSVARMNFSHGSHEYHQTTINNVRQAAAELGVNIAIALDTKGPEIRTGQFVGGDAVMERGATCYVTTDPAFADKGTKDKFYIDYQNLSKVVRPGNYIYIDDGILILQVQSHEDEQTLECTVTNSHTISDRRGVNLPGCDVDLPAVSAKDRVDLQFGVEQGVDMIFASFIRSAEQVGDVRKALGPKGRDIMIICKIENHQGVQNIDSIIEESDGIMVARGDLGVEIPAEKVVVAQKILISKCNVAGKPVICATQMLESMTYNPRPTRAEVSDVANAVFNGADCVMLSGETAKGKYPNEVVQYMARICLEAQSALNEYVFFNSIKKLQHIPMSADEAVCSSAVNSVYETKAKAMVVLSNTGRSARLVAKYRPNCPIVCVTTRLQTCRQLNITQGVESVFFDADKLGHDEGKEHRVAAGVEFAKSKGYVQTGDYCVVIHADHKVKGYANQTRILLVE
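Kinase-Glo luminescence read after 1 h RT reaction of 0.1 nM LmPK with 0.5 mM PEP and 0.1 mM ADP. Activity scaled between uninhibited and enzyme-free controls.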
The depositor's hits bear a star; ? = inconclusive; . = not tested or not shown; ! = a repeat was not active; [ ] = another dose, or the depositor's remark. Sampled rows, rich in hits. Any-hit rate of the full collection: about 0.77%. Unless noted, calls follow the shape of the dose curve; as a rule, active = well fitted curve in the direction sought with a large enough effect; inconclusive = small, poorly fitted or top-dose-only effect, or another doubt; inactive = no such curve, though single readings can be large; an effect the other way counts as inactive or inconclusive. Potency is read from the fitted curve at half-maximal effect.

SMILES	NS1 inh	TbPYK inhibitor	RE007 growth inh	LmPK inhibitor
O=C(Nc1ccc2c(c1)OCO2)c1noc2c1CCCCC2	-77.9%	3.4%	?	-18.6%
COc1cc(CC(C)N)c(OC)cc1C (stereo unspecified)	.	-8.8%[157 µM]	.	.
COC(=O)c1ccc(N2NC(=O)/C(=C/c3cc(OC)c(OC)c(OC)c3)C2=O)cc1	5.3%	?	-11.4%	-2.3%
CCOc1ccccc1CNC(=O)CN1C(=O)C2CCCCN2c2ccc(C(=O)N(C)C)cc21 (stereo unspecified)	.	-1.8%	.	.
Clc1ncccc1-c1nnn(-c2ccccc2)n1	-7.1%	-11.4%	-22.9%	15.8µM*
COc1cc(/C=C/c2sc3ccccc3[n+]2CCCS(=O)(=O)[O-])ccc1O	9.2%	?	?	15.8µM*
[ClH+][Cu][ClH+].[Cu].[OH2+]c1ccc2ccccc2c1CN1CCCCC1.[OH2+]c1ccc2ccccc2c1CN1CCCCC1	0.0%	.	.	.
Cc1cc2ncc(-c3ccccc3)nc2cc1C	-12.9%	-9.0%	-13.8%	-30.0%
O=C1c2cccc3c([N+](=O)[O-])ccc(c23)C(=O)N1c1ccccn1	-52.1%	-1.9%	28.2µM*	8.3%
Cc1cc2nc(/C=C/c3nc4cc(C)c(C)cc4[nH]3)[nH]c2cc1C	-0.4%	-1.5%	.	-0.5%
COc1cc(/C=C2/C(=O)c3cccc([N+](=O)[O-])c3C2=O)c(Br)cc1O	0.8%	?	-12.3%	14.1µM*
COc1cccc(NC(=O)N2CCCC2C(=O)NCc2ccc(Cl)cc2)c1 (stereo unspecified)	-2.0%	-6.8%	5.2%	3.6%
CCOC(=O)CCCNC(=O)N1CCc2nc(-c3ccc(OC)cc3C)c3c(c2C1)CO[C@@H](c1ccccc1)C3	.	.	.	-3.1%[11.5 µM]
CC(C)CCNC(=O)c1c[nH]c2ccc(S(=O)(=O)Nc3cccc(C(F)(F)F)c3)cc2c1=O	.	-4.5%	.	.
CCCc1cc(C(=O)Nc2cccnc2)no1	5.6%	4.1%	-27.8%	11.2µM*
COc1ccc(-c2csc(C3=C(O)CN(Cc4ccc(Cl)cc4)C3=N)n2)cc1OC	-0.9%	3.5%	-5.7%	6.7%
COc1cccc(/C=N/c2oc(-c3ccccc3)cc2C#N)c1O	-1.8%	-2.9%	?	-16.7%
CN1/C(=C\C(=O)c2cccs2)Sc2ccccc21	-52.5%	-17.4%	-19.0%	11.2µM*
Cc1ccc2nc(NC(=S)NC(=O)c3ccc(OC(C)C)cc3)sc2c1	-199.1%	2.8%	-4.9%	12.6µM*
CCCOc1ccc(C(=O)CCN2CCCCC2)cc1	-42.8%	3.5%	17.8µM*	2.9%
O=C(C=Cc1ccccc1O)c1ccccc1O	.	5.0%	35.5µM*	.
CCOC(=O)c1c(C)n(Cc2ccc(F)cc2)c2ccc(O)cc12	2.3%	?	-1.1%	17.8µM*
COC(=O)c1cc(C)nc(Sc2ccccc2N)n1	-4.2%	8.91µM*	-13.1%	21.8%
Cc1ccc(-c2cc(C(F)F)nc(NCC3CCCO3)n2)cc1 (stereo unspecified)	-67.6%	-15.9%	20µM*	2.0%
CC(C)(C)NC(=O)c1nc2ccccc2s1	-7.1%	-6.8%	-25.2%	6.5%
SMILES	NS1 inh	TbPYK inhibitor	RE007 growth inh	LmPK inhibitor
C=C[C@@H]1CN2CC[C@H]1CC2[C@H](O)c1ccnc2ccccc12 (stereo partly specified)	-4.1%	.	.	.
S=c1[nH]nc([C@@H]2C[C@H]2c2ccccc2)n1-c1ccccc1	5.1%	3.98µM*	-19.8%	?
Cc1[nH]c(C)c(CN(C)C)c1CN(C)C	-4.9%	.	.	.
Cc1cccc(-c2n[nH]c(=S)n2Cc2ccccc2)c1	-24.3%	?	6.5%	17.8µM*
COc1ccc(NC(=O)c2cc([N+](=O)[O-])ccc2O)cc1	-70.9%	?	6.31µM*	12.6µM*
COc1ccc(-c2cn3nc4c(nc3n2)CCCC4)cc1	0.3%	-13.9%	-11.7%	15.8µM*
CCOC(=O)c1ccc(N2C(=O)CC(N3CCOCC3)C2=O)cc1 (stereo unspecified)	-96.4%	3.9%	35.5µM*	-4.4%
CCCC(=O)NC1=C(Cl)C(=O)c2ccccc2C1=O	.	?	7.08µM*	.
CCOC(=O)COc1ccc2c(c1)C(=O)CC1(CCCCC1)O2	-13.4%	1.1%	6.4%	1.2%
Nc1nc(Nc2ccccc2)nc2c1ncn2[C@@H]1O[C@H](CO)[C@H](O)[C@H]1O	-3.1%	.	.	.
Cc1cc(C)n(S(=O)(=O)c2ccc(Cl)c(Cl)c2Cl)n1	-42.4%	-19.4%	-10.9%	1.2%
Nc1nc(=S)c2[nH]cnc2[nH]1	.	14.1µM*!	-6.0%[18.4 µM]	.
CC(=O)OCC12CC(OC(=O)CC(C)C)C(C)=CC1OC1C(O)C(OC(C)=O)C2(C)C12CO2 (stereo unspecified)	.	0.1%	5.62µM*	.
CCCc1cc(C(=O)Nc2cccc(C(C)=O)c2)no1	-0.5%	1.0%	-0.2%	10.8%
CCSC(=O)N=Nc1ccc(O)cc1	.	-12.5%	15.8µM*	.
CCn1c(C(c2ccccc2)c2ccccc2)n[nH]c1=S	7.0%	8.91µM*	8.8%	-18.0%
Cn1c(N)c(C(=O)COC(=O)c2cc(-c3ccccc3)nc3ccccc23)c(=O)n(Cc2ccccc2)c1=O	?	2.0%	1.1%	6.7%
Cn1ccnc1C[C@@](C)(O)c1ccccc1	-2.8%	.	.	.
CCCNC(=O)c1nnsc1S(=O)(=O)c1ccc(Cl)cc1	.	3.2%	11.2µM*	0.1%
CC(C)Oc1ccc(C(=O)CCN2CCCCC2)cc1	2.2%	-17.0%	39.8µM*	4.1%
O=C(/C=C/c1ccccc1)c1ccccn1	-44.7%	?	35.5µM*	14.1µM*
CCCCOc1ccc(C(=O)CCN2CCOCC2)cc1	.	-14.4%	?	1.3%
CC[C@H](C(=O)c1cccs1)C(O)(C(F)(F)F)C(F)(F)F	5.2%	.	.	.
O=C(c1cnccn1)N1CCC2(CC1)CN(c1ccncc1)C2	.	1.7%	.	.
Cc1ccccc1OCc1nc2ccccc2[nH]1	-5.9%	-2.4%	?	17.8µM*
SMILES	NS1 inh	TbPYK inhibitor	RE007 growth inh	LmPK inhibitor
Cc1cc(C(=O)c2ccccc2)cc(C)c1O	.	7.0%	5.6%	.
CCC(=O)C(Cc1ccccc1)(Cc1ccccc1)CC(C)N(C)C (stereo unspecified)	.	-5.4%[157 µM]	.	.
CCOc1ccc(N/C=C/C(=O)c2ccccc2)c([N+](=O)[O-])c1	-13.5%	25.1µM*	73.1%	3.98µM*
Cc1ccc(/C=C/c2nc3ccccc3s2)s1	-4.4%	-1.5%	?	28.2µM*
COc1cc(SC)ccc1C(=O)NNC(=O)c1cc(C)oc1C	.	?	12.6µM*	.
CC(C)C[C@H]1C(=O)N2CCC[C@H]2[C@]2(O)O[C@](NC(=O)C3C=C4c5cccc6[nH]c(Br)c(c56)C[C@H]4N(C)C3)(C(C)C)C(=O)N12 (stereo partly specified)	.	-8.9%	-6.0%[18.4 µM]	.
CC(C)c1ccc(/C=N/NC(=O)c2cc(-c3cccc([N+](=O)[O-])c3)n[nH]2)cc1	2.2%	3.3%	0.2%	3.3%
O=S(=O)(c1cccc(-c2csc(N/N=C/c3ccco3)n2)c1)N1CCOCC1	5.0%	-11.6%	16.4%	4.5%

Compound activity deposited in PubChem BioAssay by National Center for Advancing Translational Sciences (NCATS).
